From PubChem BioAssay
NSD2 inh – blocks human histone methyltransferase NSD2 | O96028 | inhibition, % at 12.5 µM | NSD2 peptide methylation, AlphaScreen, 120 min | 0.54% of 310,000 active; in the data active means inhibition above about 50%
PglD DTNB – blocks C. jejuni PglD acetyltransferase activity; 0.098% of 360,000 active; AID 602405; purified PglD enzyme, DTNB colorimetric CoA detection; inhibition, % at 12.5 µM; in the data active means inhibition above about 16%, passing the limit was not always enough
C2C12 statin – protects C2C12 myotubes from simvastatin toxicity; ATP luminescence, 48 h; scaled: DMSO 0, geranylgeraniol control 100; rescue of ATP level, % at 7.49 µM; 0.78% of 330,000 active; AID 602340;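 active means mean ATP rescue above about 67%, or every replicate alone reaching that limit, limit read from the data, passing the limit was not always enough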;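 further: myotubes were challenged with 10 µM simvastatin during compound exposure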
miR-122 sensor – inhibitors of miR-122 in Huh7 cells | Huh7 miR-122 Renilla luciferase sensor, 48 h; neutral wells = 0, positive control = 100 | activation (reporter increase), % at 12.5 µM | 0.3% of 340,000 active;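 active means mean replicate activation score at least 90 and every replicate individually at or above 90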;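 further: higher luciferase means less miR-122 activity so hits act as miR-122 inhibitors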
AlphaScreen art – interferes with AlphaScreen signal, flagging NSD2 false positives; shares compounds with NSD2 inh; AlphaScreen artifact counterscreen, preloaded methylated H4 peptide; AC35, µM (doses to about 10 µM), inactives show at the top dose activity change, negative = signal loss; 9.4% of 1,500 active; call rule not given here
* hit, by the source's call; x = not tested or not shown; [ ] = dose if it differs, or a comment. Hits are enriched below; roughly 1.2% of the tested compounds scored in any of these assays.

SMILES	NSD2 inh	PglD DTNB	C2C12 statin	miR-122 sensor	AlphaScreen art
O=C1c2ccccc2COc2ccc(O)cc21	7	2	x	-2	x
CN1CC2(Cc3c1ccc1ccccc31)C(=O)OC(C)(C)OC2=O	87*	4	16	3	1%
CC(=O)Nc1c(C(=O)NCc2ccccc2)nnn1Cc1ccccc1	1	-103	2	1	x
CN1CCN(C(=O)c2ccc3nc(-c4ccc(F)cc4)c(-c4ccc(F)cc4)nc3c2)CC1	4	x	x	x	x
NS(=O)(=O)c1ccc(N=Nc2ccc(=O)[nH]c2O)cc1	110*	x	x	x	-6%
C[C@H](CO)N1C[C@H](C)[C@H](CN(C)CC2CCCCC2)Oc2ccc(NS(=O)(=O)c3ccc(F)cc3)cc2CC1=O	x	0	-16	-6[16.7 µM]	x
Cc1cccc2c(=O)c(C(=O)NCc3ccc(F)cc3)c[nH]c12	57*	-1	-4	-2	-6%
COc1cc(-c2nnc(SCc3cc(=O)oc4cc(O)c(O)cc34)o2)cc(OC)c1OC	83*	-2	31	-6	0.99µM*
CCOC(=O)C1=CN(c2cccc(F)c2)C=C(C(=O)OCC)C1c1cc(OC)c(O)c([N+](=O)[O-])c1	57*	-1	-36	-2	-16%
COc1ccc(C2C(C(=O)OCC(=O)NC(C)(C)C)CCC(=O)N2c2ccc(C)cc2)cc1OC (configuration not stated)	-2	5	2	35	x
CC(C)NC(=O)N[C@H]1CC[C@@H](CCn2cc(-c3ccc(F)cc3)nn2)O[C@@H]1CO	x	-2	7	x	x
O=C(C=Cc1ccc2c(c1)OCO2)c1ccccc1	0	-4	3	2	x
CCOc1ccc(NC(=O)CSc2nnc(C34CC5CC(CC(C5)C3)C4)n2C)cc1	69*	3	1	1	-2%
COCCCNC(=O)c1ccc2c3c(onc13)-c1ccccc1C2=O	53*	-3	x	x	-14%
COc1ccc(NC(=O)c2cc(-c3ccc(F)cc3OC(C)C)n[nH]2)cn1	1	8	-4	-8	x
COC(=O)C1=C(C)N=C2SC(C)C(=O)N2C1c1ccc(C(=O)OC)cc1 (configuration not stated)	3	-2	-1	1	x
O=C(Nc1cccc(S(=O)(=O)Nc2ccccc2F)c1)c1ccc2ccccc2n1	-1	x	x	x	x
CC[n+]1c(/C=C/Nc2ccccc2)oc2ccccc21	81*	-4	-88	-4	-4%
O=C(C[C@H]1C[C@H]2c3cc(NC(=O)NC4CCCCC4)ccc3O[C@H]2[C@H](CO)O1)NCc1ccccc1	x	2	-1	12[16.7 µM]	x
CCOC(=O)c1sc2nc(C)nc(NC3CCC(O)CC3)c2c1C (configuration not stated)	91*	-3	-92	1	-5%
CCN(CC)CCCN(Cc1cc2cc3c(cc2[nH]c1=O)OCO3)C(=S)NCCOC	27	-1	-7	x	x
Nc1c2c(=O)oc(-c3ccccc3)cc2nn1-c1ccccc1	126*	x	6	4	-9%
CC1Oc2ccc(C#N)cc2N(Cc2cccc(F)c2)C1=O (configuration not stated)	55*	0	-5	-5	-1%
O=C(C[C@@H]1C[C@@H]2c3cc(NC(=O)NC4CCCC4)ccc3O[C@@H]2[C@H](CO)O1)NCc1ccncc1	x	-4	2	-5[16.7 µM]	x
O=C(O)CN1C(=O)/C(=C\c2cccc(OCc3ccc(F)cc3)c2)SC1=S	54*	0	2	-4	-12%
SMILES	NSD2 inh	PglD DTNB	C2C12 statin	miR-122 sensor	AlphaScreen art
c1ccc(CNc2nc(-c3cccnc3)nc3ccccc23)cc1	-1	-5	-3	-2	x
CC(=O)N(C)C[C@H]1[C@H](c2ccc(C3=CCCC3)cc2)[C@H](CO)N1CC1CC1	x	0	12	14[16.7 µM]	x
CCNC(=O)C[C@@H]1CC[C@H]2[C@@H](COc3ccc(NC(=O)Nc4c(C)noc4C)cc3C(=O)N2C)O1	x	-7	20	6[16.7 µM]	x
C[C@@H]1CCCCO[C@H](CN(C)C(=O)Nc2cccc3ccccc23)[C@@H](C)CN([C@H](C)CO)C(=O)c2cc(NS(=O)(=O)c3ccc(Cl)cc3)ccc2O1	x	0	53	-15[16.7 µM]	x
O=C(NC1=C(NC2CCS(=O)(=O)C2)C(=O)c2ccccc2C1=O)c1ccccc1 (configuration not stated)	109*	-5	-15	17	-1%
Cc1ccc(S(=O)(=O)N2CCN(S(C)(=O)=O)C2c2ccccc2)cc1 (configuration not stated)	x	0	-9	7	x
c1ccc2oc(-c3ccc4nc[nH]c4c3)nc2c1	0	1	-1	4	x
C[n+]1cccc2c(Br)ccc([O-])c21	104*	2	x	-1	-1%
CCN(CC)C(=O)COc1ccc2oc(C)c(C(=O)OC(C)C)c2c1	114*	12	-4	8	-3%
COc1ccc2c(c1)Cc1sc(NC(=O)c3ccco3)nc1-2	26	-3	17	11	x
Cc1ccc(/C=C2/SC(=O)NC2=S)o1	177*	-3	6	-3	-13%
Cc1cc(NC(=O)COc2cccc(Oc3ccccc3)c2)no1	-1	2	3	1	x
CC(C)NC1CCC(Nc2ccnc3cc(Cl)ccc23)CC1 (configuration not stated)	81*	-3	-54	3	-3%
COCC(=O)N[C@@H]1CC[C@H](CC(=O)NCc2ccccc2OC)O[C@H]1CO	x	1	16	x	x
O=C(O)COc1ccccc1/C=N/Nc1ccc(S(=O)(=O)Nc2ccc(Cl)cc2)cc1[N+](=O)[O-]	50*	x	x	x	-13%
CNC(=O)C[C@@H]1CC[C@H]2[C@H](COc3ccc(NC(=O)Nc4cc(C)cc(C)c4)cc3C(=O)N2C)O1	x	-4	-16	2[16.7 µM]	x
NS(=O)(=O)c1ccc(N/N=C/c2ccc(O)c(O)c2O)c([N+](=O)[O-])c1	73*	-6	x	-11	-10%
CCOCCCNC(=O)Cn1cc2c(n1)-c1c(oc(C(=O)N3CCCC3)c1C)CC2	97*	3	0	x	-8%
CCNC(=S)N(CCCN(CC)CC)Cc1cc2cc3c(cc2[nH]c1=O)OCO3	84*	-3	6	-9	-7%
CNc1nc2c(N)ncnc2n1[C@H]1O[C@@H](CO)[C@H](O)[C@@H]1O	-1	3	-1	0	x
CN(C(=O)CSc1nc(-c2ccc(C(C)(C)C)cc2)c(C#N)c(=O)[nH]1)C1CCCCC1	60*	2	1	-4	-3%
S=C(Nc1ccc2nsnc2c1)N1CCCC1	141*	-5	-10	-1	6%
CC(=NO)c1cc(Br)c2cccc3c2c1CC3	66*	0	-14	1	-3%
CCOC(=O)Nc1cc(C(=O)OC)ccc1C	119*	-3	-2	0	5%
